For twelve sequences, binding signal results are on record in publication PMC11006913.

Changes are numbered by the printed parent chain.

Common to all, as to test: PBM; 200 nM protein, PBS
What all share (conditions): dsDNA, one strand shown

Assay [1] concerns the target HOXC10 (Homo sapiens, UniProt Q9NYD6 254-340).
Assay [2] addresses MSX2 (Homo sapiens, UniProt P35548 130-214, R199I).
Assay [3] addresses HOXC10 (Homo sapiens, UniProt Q9NYD6 254-340, K271E).
Assay [4] has as its target MSX2 (Homo sapiens, UniProt P35548 130-214).
Assay [5] addresses MSX2 (Homo sapiens, UniProt P35548 130-214, F161Y).
The target of assay [6] is HOXD13 (Homo sapiens, UniProt P35453 263-343, T313R).
HOXD13 (Homo sapiens, UniProt P35453 263-343, T313R), sequence (P35453 263-343 T313R): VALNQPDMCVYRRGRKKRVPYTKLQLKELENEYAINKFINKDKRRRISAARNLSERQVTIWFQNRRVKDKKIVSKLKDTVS
In assay [7] the target is HOXD13 (Homo sapiens, UniProt P35453 263-343).
HOXD13 (Homo sapiens, UniProt P35453 263-343), sequence (P35453 263-343): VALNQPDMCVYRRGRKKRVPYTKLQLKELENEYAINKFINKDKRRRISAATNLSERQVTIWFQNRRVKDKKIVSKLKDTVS
Assay [8] has as its target HOXD13 (Homo sapiens, UniProt P35453 263-343, T313A).
The target of assay [9] is T1, PAX4 (Homo sapiens, UniProt O43316 9-242, R200K).
T1 sequence: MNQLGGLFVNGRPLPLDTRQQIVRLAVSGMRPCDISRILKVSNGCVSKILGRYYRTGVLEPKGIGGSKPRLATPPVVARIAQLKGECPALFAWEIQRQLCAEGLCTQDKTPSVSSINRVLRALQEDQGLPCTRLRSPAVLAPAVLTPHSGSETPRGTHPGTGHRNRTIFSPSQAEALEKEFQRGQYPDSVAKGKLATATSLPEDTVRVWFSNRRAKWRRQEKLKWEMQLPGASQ

Assay [10] addresses T2, PAX4 (Homo sapiens, UniProt O43316 9-242).
T2 sequence: T1 sequence with K192R

In assay [11] the target is T3, PAX4 (Homo sapiens, UniProt O43316 9-242, R200Q).
T3 sequence: T1 sequence with K192Q

Assay [12] has as its target T4, PAX4 (Homo sapiens, UniProt O43316 9-242, F177V).
T4 sequence: T1 sequence with F169V, K192R

The target in assay [13] is T5, PAX4 (Homo sapiens, UniProt O43316 9-242, F177Y).
T5 sequence: T1 sequence with F169Y, K192R

In assay [14] the target is PROP1 (Homo sapiens, UniProt O75360 56-141).
PROP1 (Homo sapiens, UniProt O75360 56-141), sequence (O75360 56-141): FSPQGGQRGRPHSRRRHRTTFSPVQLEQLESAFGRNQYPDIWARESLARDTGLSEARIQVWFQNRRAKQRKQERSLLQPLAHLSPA
Assay [15] has as its target PROP1 (Homo sapiens, UniProt O75360 56-141, R99H).
Assay [16] addresses PROP1 (Homo sapiens, UniProt O75360 56-141, F88S).
Assay [17] deals with T6, PAX4 (Homo sapiens, UniProt O43316 9-242, R227W).
T6 sequence: T1 sequence with K192R, R219W

In assay [18] the target is HOXA2 (Homo sapiens, UniProt O43364 129-215, R185T).
HOXA2 (Homo sapiens, UniProt O43364 129-215, R185T), sequence (O43364 129-215 R185T): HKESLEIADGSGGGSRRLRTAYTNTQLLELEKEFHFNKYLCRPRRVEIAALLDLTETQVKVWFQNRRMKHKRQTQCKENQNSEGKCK
Assay [19] addresses HOXA2 (Homo sapiens, UniProt O43364 129-215, R185K).
Assay [20] has as its target HOXA2 (Homo sapiens, UniProt O43364 129-215, Y150S).
Assay [21] deals with HOXA2 (Homo sapiens, UniProt O43364 129-215).
HOXA2 (Homo sapiens, UniProt O43364 129-215), sequence (O43364 129-215): as the sequence (O43364 129-215 R185T) above, with T57R counted along it
Assay [22] concerns the target ALX3 (Homo sapiens, UniProt O95076 139-225, N203Q).
Assay [23] has as its target T7, NKX2-6 (Homo sapiens, UniProt A6NCS4 118-204).
T7 sequence: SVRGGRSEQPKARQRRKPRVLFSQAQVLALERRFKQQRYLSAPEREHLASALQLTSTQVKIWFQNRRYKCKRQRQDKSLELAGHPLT

For assay [24], the target named is ALX3 (Homo sapiens, UniProt O95076 139-225).
ALX3 (Homo sapiens, UniProt O95076 139-225), sequence (O95076 139-225): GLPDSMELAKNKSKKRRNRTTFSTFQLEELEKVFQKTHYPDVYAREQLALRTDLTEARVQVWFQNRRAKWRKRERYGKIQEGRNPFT
For assay [25], the target named is ALX3 (Homo sapiens, UniProt O95076 139-225, L168Q).
ALX3 (Homo sapiens, UniProt O95076 139-225, L168Q), sequence (O95076 139-225 L168Q): as the sequence (O95076 139-225) above, with L30Q counted along it
The target in assay [26] is T8, NKX2-6 (Homo sapiens, UniProt A6NCS4 118-204, F151L).
T8 sequence: T7 sequence with F34L

Assay [27] deals with ALX3 (Homo sapiens, UniProt O95076 139-225, L168V).
ALX3 (Homo sapiens, UniProt O95076 139-225, L168V), sequence (O95076 139-225 L168V): as the sequence (O95076 139-225) above, with L30V counted along it
In assay [28] the target is ALX3 (Homo sapiens, UniProt O95076 139-225, N203S).
ALX3 (Homo sapiens, UniProt O95076 139-225, N203S), sequence (O95076 139-225 N203S): as the sequence (O95076 139-225) above, with N65S counted along it
The target in assay [29] is ALX1 (Homo sapiens, UniProt Q15699 118-204, L144V).
ALX1 (Homo sapiens, UniProt Q15699 118-204, L144V), sequence (Q15699 118-204 L144V): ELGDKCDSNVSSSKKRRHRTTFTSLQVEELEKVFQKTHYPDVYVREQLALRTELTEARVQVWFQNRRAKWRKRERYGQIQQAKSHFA
In assay [30] the target is ALX1 (Homo sapiens, UniProt Q15699 118-204, L144R).
ALX1 (Homo sapiens, UniProt Q15699 118-204, L144R), sequence (Q15699 118-204 L144R): as the sequence (Q15699 118-204 L144V) above, with V27R counted along it
The target of assay [31] is ALX1 (Homo sapiens, UniProt Q15699 118-204).
ALX1 (Homo sapiens, UniProt Q15699 118-204), sequence (Q15699 118-204): as the sequence (Q15699 118-204 L144V) above, with V27L counted along it
Assay [32] addresses PRRX1 (Homo sapiens, UniProt P54821 80-166, F113S).
Assay [33] deals with HOXB6 (Homo sapiens, UniProt P17509 132-218, K202E).
HOXB6 (Homo sapiens, UniProt P17509 132-218, K202E), sequence (P17509 132-218 K202E): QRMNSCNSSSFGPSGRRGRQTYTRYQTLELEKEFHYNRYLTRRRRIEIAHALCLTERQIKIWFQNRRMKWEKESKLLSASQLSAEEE
Assay [34] addresses PRRX1 (Homo sapiens, UniProt P54821 80-166).
Assay [35] has as its target HOXB6 (Homo sapiens, UniProt P17509 132-218).

PROP1 (Homo sapiens, UniProt O75360 56-141, F88S), sequence (O75360 56-141 F88S): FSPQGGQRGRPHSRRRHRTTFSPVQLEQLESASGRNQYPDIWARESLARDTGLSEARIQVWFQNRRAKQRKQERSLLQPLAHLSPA
HOXC10 (Homo sapiens, UniProt Q9NYD6 254-340, K271E), sequence (Q9NYD6 254-340 K271E): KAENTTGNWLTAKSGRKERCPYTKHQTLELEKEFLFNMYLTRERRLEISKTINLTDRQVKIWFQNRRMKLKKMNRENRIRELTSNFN
HOXC10 (Homo sapiens, UniProt Q9NYD6 254-340), sequence (Q9NYD6 254-340): as the sequence (Q9NYD6 254-340 K271E) above, with E18K counted along it
PROP1 (Homo sapiens, UniProt O75360 56-141, R99H), sequence (O75360 56-141 R99H): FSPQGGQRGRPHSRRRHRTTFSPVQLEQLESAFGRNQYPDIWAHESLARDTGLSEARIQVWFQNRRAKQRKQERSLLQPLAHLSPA
HOXD13 (Homo sapiens, UniProt P35453 263-343, T313A), sequence (P35453 263-343 T313A): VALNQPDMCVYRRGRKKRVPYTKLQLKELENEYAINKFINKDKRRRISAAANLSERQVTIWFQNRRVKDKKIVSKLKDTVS
MSX2 (Homo sapiens, UniProt P35548 130-214), sequence (P35548 130-214): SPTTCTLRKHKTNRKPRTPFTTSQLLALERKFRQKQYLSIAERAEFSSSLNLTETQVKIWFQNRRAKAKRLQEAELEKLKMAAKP
HOXA2 (Homo sapiens, UniProt O43364 129-215, R185K), sequence (O43364 129-215 R185K): as the sequence (O43364 129-215 R185T) above, with T57K counted along it
PRRX1 (Homo sapiens, UniProt P54821 80-166), sequence (P54821 80-166): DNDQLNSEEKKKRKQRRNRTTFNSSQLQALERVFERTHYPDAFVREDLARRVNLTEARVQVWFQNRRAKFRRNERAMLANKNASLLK
PRRX1 (Homo sapiens, UniProt P54821 80-166, F113S), sequence (P54821 80-166 F113S): as the sequence (P54821 80-166) above, with F34S counted along it
MSX2 (Homo sapiens, UniProt P35548 130-214, R199I), sequence (P35548 130-214 R199I): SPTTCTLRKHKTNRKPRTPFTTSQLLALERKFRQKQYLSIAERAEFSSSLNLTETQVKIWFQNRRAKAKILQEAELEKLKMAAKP
ALX3 (Homo sapiens, UniProt O95076 139-225, N203Q), sequence (O95076 139-225 N203Q): as the sequence (O95076 139-225) above, with N65Q counted along it
HOXB6 (Homo sapiens, UniProt P17509 132-218), sequence (P17509 132-218): as the sequence (P17509 132-218 K202E) above, with E71K counted along it
MSX2 (Homo sapiens, UniProt P35548 130-214, F161Y), sequence (P35548 130-214 F161Y): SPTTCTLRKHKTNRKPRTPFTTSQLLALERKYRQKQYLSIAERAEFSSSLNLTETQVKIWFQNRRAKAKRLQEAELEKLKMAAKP
HOXA2 (Homo sapiens, UniProt O43364 129-215, Y150S), sequence (O43364 129-215 Y150S): as the sequence (O43364 129-215 R185T) above, with Y22S, T57R counted along it

With AGTCGGCG, the binding signal is 10.1 upbm affinity estimate (log intensity, higher = more binding, comparable within an allelic series) with HOXC10 [1]; 9.6 upbm affinity estimate (log intensity, higher = more binding, comparable within an allelic series) in the assay with MSX2 [2]; 10.1 upbm affinity estimate (log intensity, higher = more binding, comparable within an allelic series) with HOXC10 [3]; 9.58 upbm affinity estimate (log intensity, higher = more binding, comparable within an allelic series) in the assay with MSX2 [4]; 9.6 upbm affinity estimate (log intensity, higher = more binding, comparable within an allelic series) with MSX2 [5].
As to AGGGCGGA, the binding signal with HOXC10 [1] is 9.89 upbm affinity estimate (log intensity, higher = more binding, comparable within an allelic series); with HOXD13 [6], 9.35 upbm affinity estimate (log intensity, higher = more binding, comparable within an allelic series); with HOXD13 [7] it was 9.36 upbm affinity estimate (log intensity, higher = more binding, comparable within an allelic series); with HOXC10 [3], 9.9 upbm affinity estimate (log intensity, higher = more binding, comparable within an allelic series); with HOXD13 [8], 9.37 upbm affinity estimate (log intensity, higher = more binding, comparable within an allelic series).
As to CTCCCCCC, the binding signal is 9.99 upbm affinity estimate (log intensity, higher = more binding, comparable within an allelic series) with HOXC10 [1]; 9.31 upbm affinity estimate (log intensity, higher = more binding, comparable within an allelic series) in the assay with PAX4 [9]; 9.32 upbm affinity estimate (log intensity, higher = more binding, comparable within an allelic series) in the assay with PAX4 [10]; 9.28 upbm affinity estimate (log intensity, higher = more binding, comparable within an allelic series) with PAX4 [11]; 9.04 upbm affinity estimate (log intensity, higher = more binding, comparable within an allelic series) with PAX4 [12]; 9.94 upbm affinity estimate (log intensity, higher = more binding, comparable within an allelic series) in the assay with HOXC10 [3]. In addition, the binding signal with PAX4 [13] was 9.19 upbm affinity estimate (log intensity, higher = more binding, comparable within an allelic series); with PROP1 [14], 6.67 upbm affinity estimate (log intensity, higher = more binding, comparable within an allelic series); with PROP1 [15], 6.5 upbm affinity estimate (log intensity, higher = more binding, comparable within an allelic series); in the assay with PROP1 [16], 5.95 upbm affinity estimate (log intensity, higher = more binding, comparable within an allelic series); with PAX4 [17], 9.13 upbm affinity estimate (log intensity, higher = more binding, comparable within an allelic series).
Take CTGCCCCC: the binding signal with HOXC10 [1] was 9.96 upbm affinity estimate (log intensity, higher = more binding, comparable within an allelic series); in the assay with HOXA2 [18], 6.91 upbm affinity estimate (log intensity, higher = more binding, comparable within an allelic series); with HOXA2 [19] it was 9.95 upbm affinity estimate (log intensity, higher = more binding, comparable within an allelic series); with HOXC10 [3], 9.97 upbm affinity estimate (log intensity, higher = more binding, comparable within an allelic series); with PROP1 [14] it was 6.68 upbm affinity estimate (log intensity, higher = more binding, comparable within an allelic series); with PROP1 [15] it was 6.59 upbm affinity estimate (log intensity, higher = more binding, comparable within an allelic series). Also, the binding signal was 6.14 upbm affinity estimate (log intensity, higher = more binding, comparable within an allelic series) with PROP1 [16]; 10.3 upbm affinity estimate (log intensity, higher = more binding, comparable within an allelic series) in the assay with HOXA2 [20]; 7.21 upbm affinity estimate (log intensity, higher = more binding, comparable within an allelic series) with HOXA2 [21].
Take CCCCCAGG: the binding signal with HOXC10 [1] is 10.1 upbm affinity estimate (log intensity, higher = more binding, comparable within an allelic series); with ALX3 [22], 7.76 upbm affinity estimate (log intensity, higher = more binding, comparable within an allelic series); in the assay with NKX2-6 [23] it was 9.38 upbm affinity estimate (log intensity, higher = more binding, comparable within an allelic series); with HOXC10 [3], 10.1 upbm affinity estimate (log intensity, higher = more binding, comparable within an allelic series); with ALX3 [24], 7.79 upbm affinity estimate (log intensity, higher = more binding, comparable within an allelic series); in the assay with ALX3 [25], 7.67 upbm affinity estimate (log intensity, higher = more binding, comparable within an allelic series). The binding signal with NKX2-6 [26] is 9.1 upbm affinity estimate (log intensity, higher = more binding, comparable within an allelic series); in the assay with ALX3 [27], 7.72 upbm affinity estimate (log intensity, higher = more binding, comparable within an allelic series); in the assay with ALX3 [28], 7.71 upbm affinity estimate (log intensity, higher = more binding, comparable within an allelic series).
On to ACCCGAGC, for which the binding signal is 10.1 upbm affinity estimate (log intensity, higher = more binding, comparable within an allelic series) in the assay with HOXC10 [1]; 9.37 upbm affinity estimate (log intensity, higher = more binding, comparable within an allelic series) with PAX4 [9]; 9.24 upbm affinity estimate (log intensity, higher = more binding, comparable within an allelic series) with PAX4 [10]; 6.62 upbm affinity estimate (log intensity, higher = more binding, comparable within an allelic series) in the assay with ALX1 [29]; 9.32 upbm affinity estimate (log intensity, higher = more binding, comparable within an allelic series) with PAX4 [11]; 6.43 upbm affinity estimate (log intensity, higher = more binding, comparable within an allelic series) with ALX1 [30]. Also, the binding signal in the assay with PAX4 [12] was 9.28 upbm affinity estimate (log intensity, higher = more binding, comparable within an allelic series); in the assay with HOXC10 [3] it was 10 upbm affinity estimate (log intensity, higher = more binding, comparable within an allelic series); in the assay with PAX4 [13], 9.29 upbm affinity estimate (log intensity, higher = more binding, comparable within an allelic series); with PAX4 [17], 9.37 upbm affinity estimate (log intensity, higher = more binding, comparable within an allelic series); with ALX1 [31], 6.4 upbm affinity estimate (log intensity, higher = more binding, comparable within an allelic series).
TGTTACAA: in the assay with HOXC10 [1], the binding signal is 10.6 upbm affinity estimate (log intensity, higher = more binding, comparable within an allelic series).
As for GTTTACGA, the binding signal in the assay with HOXC10 [1] is 12.2 upbm affinity estimate (log intensity, higher = more binding, comparable within an allelic series); with HOXD13 [6], 10.8 upbm affinity estimate (log intensity, higher = more binding, comparable within an allelic series); with HOXD13 [7], 12.1 upbm affinity estimate (log intensity, higher = more binding, comparable within an allelic series); in the assay with HOXC10 [3], 11.6 upbm affinity estimate (log intensity, higher = more binding, comparable within an allelic series); with HOXD13 [8] it was 11.9 upbm affinity estimate (log intensity, higher = more binding, comparable within an allelic series).
For CGCCCCCG, the binding signal in the assay with HOXC10 [1] was 10 upbm affinity estimate (log intensity, higher = more binding, comparable within an allelic series); with PAX4 [9], 9.05 upbm affinity estimate (log intensity, higher = more binding, comparable within an allelic series); with PRRX1 [32], 9.19 upbm affinity estimate (log intensity, higher = more binding, comparable within an allelic series); in the assay with PAX4 [10], 9.27 upbm affinity estimate (log intensity, higher = more binding, comparable within an allelic series); with HOXB6 [33] it was 8.93 upbm affinity estimate (log intensity, higher = more binding, comparable within an allelic series); with HOXD13 [6], 9.18 upbm affinity estimate (log intensity, higher = more binding, comparable within an allelic series). The binding signal in the assay with PAX4 [11] was 9.26 upbm affinity estimate (log intensity, higher = more binding, comparable within an allelic series); in the assay with HOXD13 [7], 9.19 upbm affinity estimate (log intensity, higher = more binding, comparable within an allelic series); in the assay with PAX4 [12], 9.01 upbm affinity estimate (log intensity, higher = more binding, comparable within an allelic series); with HOXC10 [3], 9.94 upbm affinity estimate (log intensity, higher = more binding, comparable within an allelic series); in the assay with PAX4 [13] it was 8.92 upbm affinity estimate (log intensity, higher = more binding, comparable within an allelic series); with HOXD13 [8], 9.4 upbm affinity estimate (log intensity, higher = more binding, comparable within an allelic series). Further, the binding signal in the assay with PAX4 [17] is 9.12 upbm affinity estimate (log intensity, higher = more binding, comparable within an allelic series); with PRRX1 [34], 9.18 upbm affinity estimate (log intensity, higher = more binding, comparable within an allelic series); with HOXB6 [35], 8.91 upbm affinity estimate (log intensity, higher = more binding, comparable within an allelic series).
CCCCGGGC: the binding signal is 9.93 upbm affinity estimate (log intensity, higher = more binding, comparable within an allelic series) in the assay with HOXC10 [1]; 9.37 upbm affinity estimate (log intensity, higher = more binding, comparable within an allelic series) with HOXD13 [6]; 9.35 upbm affinity estimate (log intensity, higher = more binding, comparable within an allelic series) with HOXD13 [7]; 9.89 upbm affinity estimate (log intensity, higher = more binding, comparable within an allelic series) with HOXC10 [3]; 9.35 upbm affinity estimate (log intensity, higher = more binding, comparable within an allelic series) in the assay with HOXD13 [8].
For AACAATCA, the binding signal with HOXC10 [1] is 10.9 upbm affinity estimate (log intensity, higher = more binding, comparable within an allelic series).
Take AGCGGGGG: the binding signal with HOXC10 [1] was 10.1 upbm affinity estimate (log intensity, higher = more binding, comparable within an allelic series); in the assay with PAX4 [9] it was 9.03 upbm affinity estimate (log intensity, higher = more binding, comparable within an allelic series); with PAX4 [10] it was 9.24 upbm affinity estimate (log intensity, higher = more binding, comparable within an allelic series); with PAX4 [11], 9.17 upbm affinity estimate (log intensity, higher = more binding, comparable within an allelic series); in the assay with PAX4 [12] it was 9 upbm affinity estimate (log intensity, higher = more binding, comparable within an allelic series); with HOXC10 [3], 9.93 upbm affinity estimate (log intensity, higher = more binding, comparable within an allelic series). The binding signal was 9.11 upbm affinity estimate (log intensity, higher = more binding, comparable within an allelic series) with PAX4 [13]; 6.68 upbm affinity estimate (log intensity, higher = more binding, comparable within an allelic series) with PROP1 [14]; 6.47 upbm affinity estimate (log intensity, higher = more binding, comparable within an allelic series) with PROP1 [15]; 6.14 upbm affinity estimate (log intensity, higher = more binding, comparable within an allelic series) with PROP1 [16]; 9.16 upbm affinity estimate (log intensity, higher = more binding, comparable within an allelic series) with PAX4 [17].
